Results as given in PubChem BioAssay (NCI).
About 83,000 compounds went through this panel and 20% of them were active in at least one assay; those are over-represented in the sample as a whole.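 Plates (96-well) were seeded with cells, treated with compound at one concentration, and incubated for 48 hours before percent growth was determined.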 Values without a mark were called inactive. Active and inactive are the calls of the source.

tested on: CCRF-CEM leukemia; assay: NCI-60 one-dose screen, 48 h (100 = growth as untreated, 0 = no growth, -100 = all killed); settings: 10 µM unless noted
Method: Growth inhibition of the CCRF-CEM human tumor cell line is measured as a screen for anti-cancer activity. Cells are grown in 96 well plates and exposed to the test compound for 48 hours. Compounds are tested at a single concentration, which is 10^-5 M for most compounds. The reported endpoint is percent growth (GI% or GIPRCNT), where numbers from 0 - 100% represent growth inhibition, and numbers from -100% - 0 represent cell death. For example, a value of 40 represents 60% growth inhibition. A value of 0 means no net growth occurred over the course of the experiment. A value of -40 indicates 40% of cells at the beginning of the experiment died by the end of the experiment. A value of -100 means all cells are dead at the end of the experiment.
NCI-60 Human Tumor Cell Lines Screen was performed using the standard one-dose NCI protocol, which is described in more detail at https://dtp.cancer.gov/discovery_development/nci-60/default.htm.
Compounds with GIPRCNT values below 10 were considered active. Activity score was based on GIPRCNT using the following formula: […]
Score is 0 for GIPRCNT values of 100 or above, 50 for GIPRCNT values of 0, and 100 for GIPRCNT values of -100.

**Q.** C/C(=N/NC(=S)Nc1ccccc1)c1nc2ccc(Cl)cc2[nH]1 was tested. Which growth did it give?
**A.** Its growth is 1.46% (active).

**Q.** CCN1CCN(c2nc(NNC(=O)c3ccccc3)nc(N3CCN(C(c4ccccc4)c4ccccc4)CC3)n2)CC1 was tested. Which growth did it give?
**A.** The growth was 39.4%.

**Q.** Which growth does the source give for O=c1cc(Cc2ccc([N+](=O)[O-])cc2)[nH]c(=O)[nH]1 here?
**A.** Its growth is 91.1%.

**Q.** For Brc1ccc(-c2[nH]ncc2-c2c[nH]c3ccccc23)cc1, which growth is on record?
**A.** The growth was 54.7%.

**Q.** For COc1cc(C(=O)/C=C/c2c(C)n([O-])c3ccc(C(F)(F)F)cc3[n+]2=O)cc(OC)c1OC, which growth is on record?
**A.** The growth was 36.6%.

**Q.** With COc1cc(-c2nn(-c3cccc(NC(=O)c4ccc(N5CCOCC5)c(C(F)(F)F)c4)c3)cc2-c2ccncc2)ccc1Cl as the compound, how does the growth read?
**A.** Its growth is 0.907% (active).

**Q.** Which growth does the source give for O=C(NNC(=O)N1c2ccccc2C=Cc2ccccc21)c1ccc2ccccc2c1 here?
**A.** The growth was 95%.

**Q.** OB(O)c1cccc(-c2nc3ccc4[nH]ncc4c3c3c2CCCC3)c1F was tested. Which growth did it give?
**A.** Its growth is 29.7%.

**Q.** For CCCCCCCCCCCCNC(=O)[C@H]1CSC(c2cc3ccccc3s2)N1 (stereo not given in full), which growth is on record?
**A.** The growth was -45.5% (active).

**Q.** CN(CCCCN(C[C@H]1Cc2ncccc2CN1)[C@H]1CCCc2cccnc21)C1CCC(F)(F)CC1 was tested. Which growth did it give?
**A.** Its growth is 88.3%.

**Q.** Which growth does the source give for N#Cc1c(-c2ccccc2)cc(-c2ccccc2)n(CC(=O)NO)c1=O here?
**A.** The growth was -19.2% (active).

**Q.** With N/C(=N\S(=O)(=O)c1ccccc1)Nc1nc2ccccc2s1 as the compound, how does the growth read?
**A.** Its growth is 109%.

**Q.** With COc1ccc(S(=O)(=O)NCCCNc2nccc(-c3c(-c4cccc([N+](=O)[O-])c4)nc4sccn34)n2)cc1 as the compound, how does the growth read?
**A.** Its growth is 18.7%.

**Q.** For COc1ccc(C2=CC(c3cc(OC)c(OC)c(OC)c3)NC(=O)N2)cc1OC (stereo not given), which growth is on record?
**A.** The growth was 6.59% (active).

**Q.** How did the growth turn out when COc1ccc(/C=C2\Oc3cc(OCCCN4CCCC4)ccc3C2=O)c(OC)c1 was run?
**A.** The growth was 11.9%.

**Q.** COc1ccc(-c2nc3sc(-c4cc(OC)c(OC)c(OC)c4)nn3c2/C=C2/C(=O)Nc3ccc(F)cc32)cc1 was tested. Which growth did it give?
**A.** The growth was 20.6%.

**Q.** CC[N+](CC)=c1cc2oc3cc(N(C)C)ccc3nc-2cc1C was tested. Which growth did it give?
**A.** Its growth is 28.2%.

**Q.** For COc1ccc(-n2c(=O)sc3c(Cl)nc(C)nc32)c(OC)c1, which growth is on record?
**A.** The growth was 55.9%.

**Q.** For O=C(N/N=C/C=C\c1ccccc1)C(=O)N/N=C/C=C/c1ccccc1, which growth is on record?
**A.** The growth was 108%.

**Q.** How did the growth turn out when Cc1cc(N)n(S(=O)(=O)c2oc(-c3ccccc3)nc2C#N)n1 was run?
**A.** The growth was 7.83% (active).

**Q.** CN1CCN(CCCOc2ccc3nc(Nc4ccc(Cl)c(C(F)(F)F)c4)ccc3c2)CC1 was tested. Which growth did it give?
**A.** The growth was 17.6%.

**Q.** C1=Cc2ccccc2N(c2nnc(-c3ccccc3)o2)c2ccccc21 was tested. Which growth did it give?
**A.** The growth was 73.9%.

**Q.** With COc1cc(NC(=O)SC2=NCCS2)cc(OC)c1 as the compound, how does the growth read?
**A.** The growth was 99.5%.

**Q.** For COc1ccc(C2=Nn3c(nnc3-n3nc(C)cc3C)SC2)cc1, which growth is on record?
**A.** Its growth is 6.66% (active).

**Q.** For COc1cc(/C=C/C(=O)c2cccc(-n3cc(-c4cc(OC)c(OC)c(OC)c4)[nH]c3=O)c2)cc(OC)c1OC, which growth is on record?
**A.** Its growth is -1.54% (active).

**Q.** C=CCn1cc(-c2nc3ccccc3s2)c2cc(-c3ccc4c5c(cccc35)C(=O)N(CCN3CCNCC3)C4=O)ccc21 was tested. Which growth did it give?
**A.** The growth was 30.2%.

**Q.** For Cc1ccc(S(=O)(=O)NCCCNc2cc(-c3cn(C(C)(C)C)nc3-c3cccc(O)c3)ccn2)cc1, which growth is on record?
**A.** Its growth is 52.4%.

**Q.** With O=C1/C(=C/c2ccc(Cl)cc2)CN(Cc2cn(CCNc3ccnc4cc(Cl)ccc34)nn2)C/C1=C\c1ccc(Cl)cc1 as the compound, how does the growth read?
**A.** The growth was -7.97% (active).

**Q.** COc1ccc(-c2nc(-c3nc4cc(C)c(C)cc4[nH]3)cc3c2[nH]c2ccccc23)cc1 was tested. Which growth did it give?
**A.** The growth was -7.91% (active).

**Q.** How did the growth turn out when CCc1cnc(=S)n(-c2ccccc2)c1 was run?
**A.** Its growth is 129%.

**Q.** For CCCCCCCCN(CCCCCCCC)CCCCCCNc1cc(OC)cc2cccnc12, which growth is on record?
**A.** The growth was -59% (active).

**Q.** With CC(C)(C)n1cc(-c2ccnc(NCCCNS(=O)(=O)c3ccc(Cl)cc3)c2)c(-c2cccc(O)c2)n1 as the compound, how does the growth read?
**A.** The growth was 8.5% (active).

**Q.** For O=C1Nc2ccc3c(c2/C1=C\c1cc2c(cc1Br)OCO2)OCO3, which growth is on record?
**A.** Its growth is 10% (active).

**Q.** Which growth does the source give for CC1(c2ccc(Cl)cc2)OC(=O)CC(=O)O1 here?
**A.** The growth was 100%.

**Q.** With Nc1cccc(-c2nc3sccn3c2-c2ccnc(NCCCNS(=O)(=O)c3cccc4ccccc34)n2)c1 as the compound, how does the growth read?
**A.** The growth was 16.1%.

**Q.** For Cc1cc(C)n(-c2nnc3n2N=C(c2ccc(-c4ccccc4)cc2)CS3)n1, which growth is on record?
**A.** Its growth is 28.1%.

**Q.** How did the growth turn out when C=C1C(=O)O[C@H]2[C@H]1CC/C(Cn1cc(CNC(=O)Cc3cn(C(=O)c4ccc(Cl)cc4)c4ccc(OC)cc34)nn1)=C\CC[C@@]1(C)O[C@@H]21 was run?
**A.** The growth was -34% (active).

**Q.** How did the growth turn out when C=C1CCC2C3(C)COC(C)(C)OC3CCC2(C)C1C/C=C1/C(=O)OCC1Oc1ccccc1OC (stereo not given) was run?
**A.** The growth was 13.3%.

**Q.** With COc1cc(Nc2nc(N[C@H]3CCCC[C@@H]3N)nc3cc[nH]c(=O)c23)cc(OC)c1 as the compound, how does the growth read?
**A.** The growth was -2.71% (active).

**Q.** For CCCCCCCCCCCCCCCCNC(=O)OC(C)C, which growth is on record?
**A.** Its growth is 7.75% (active).
